Source: PubChem BioAssay (EPA / NIEHS)
Records with an inconclusive call do not appear. Calls of active or inactive are those of the source. Rule for the calls, unless noted: active = hit-call score of the fitted dose curve at least 0.9, where 1 is the maximum; inconclusive = response in the unintended direction; inactive = score below 0.9.

What was measured:
[1] = TOX21_p53_BLA_p2_viability: Viability Assessment in the Tox21 HCT-116 p53 Agonism Beta-lactamase Assay, Phase 2 (AID 2283591);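 note: compound exposure lasted 16 h at 37 °C; actives lower the ATP signal meaning cytotoxicity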
In short: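 Cytotoxicity readout: CellTiter-Glo ATP luminescence, 30 min at room temperature, after the beta-lactamase read. Cells were HCT116 exposed 16 h at 37C to compounds pin-transferred at 217-fold dilution from DMSO stocks.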

[2] = molecular target: Cellular tumor antigen p53 (Homo sapiens) (UniProt P04637); assay: TOX21_p53_BLA_p2_ratio: Tox21 HCT-116 p53 Agonism Beta-lactamase Assay, Ratio, Phase 2 (AID 2283592)
Chain of Cellular tumor antigen p53 (Homo sapiens) (P04637 whole entry, looked up): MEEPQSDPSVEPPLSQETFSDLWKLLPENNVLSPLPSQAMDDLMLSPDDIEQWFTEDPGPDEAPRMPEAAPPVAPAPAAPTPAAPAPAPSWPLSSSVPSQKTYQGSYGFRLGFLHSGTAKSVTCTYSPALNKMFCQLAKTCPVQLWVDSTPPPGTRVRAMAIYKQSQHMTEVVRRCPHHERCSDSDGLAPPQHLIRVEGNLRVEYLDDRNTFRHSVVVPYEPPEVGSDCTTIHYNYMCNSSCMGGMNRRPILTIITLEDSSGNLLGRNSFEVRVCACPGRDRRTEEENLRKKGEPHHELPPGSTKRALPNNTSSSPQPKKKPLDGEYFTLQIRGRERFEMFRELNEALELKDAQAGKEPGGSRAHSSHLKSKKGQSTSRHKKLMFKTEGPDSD
In short: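 Read-out is the blue/green (460/530 nm, 405 nm excitation) ratio after 2 h CCF4-AM loading, fitted as gain versus DMSO. Compounds, pinned at 217-fold dilution from DMSO stocks, stayed 16 h on HCT-116 beta-lactamase reporter cells seeded 5 h earlier.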

[3] = TOX21_p53_BLA_p3_viability: Viability Assessment in the Tox21 HCT-116 p53 Agonism Beta-lactamase Assay, Phase 3 (AID 2283593);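 note: cells exposed to compound for 16 h before reading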
In short: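 Cellular ATP was quantified by CellTiter-Glo luminescence, read after 30 min at room temperature. Beforehand, HCT116 cells (4000/well) received compound 5 h post-seeding, 217-fold diluted from DMSO, then incubated 16 h at 37C.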

[4] = molecular target: Cellular tumor antigen p53 (Homo sapiens) (UniProt P04637); assay: TOX21_p53_BLA_p3_ratio: Tox21 HCT-116 p53 Agonism Beta-lactamase Assay, Ratio, Phase 3 (AID 2283596)
In short: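 Cells were seeded at 4000/well, rested 5 h at 37C, then dosed with DMSO compound solutions (217-fold dilution) for 16 h. CCF4-AM substrate was loaded for 2 h at room temperature, and the 460/530 nm emission ratio was fitted for gain of signal versus DMSO.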

[5] = TOX21_p53_BLA_p4_viability: Viability Assessment in the Tox21 HCT-116 p53 Agonism Beta-lactamase Assay, Phase 4 (AID 2283597);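 note: hits lower the luminescence signal meaning cytotoxicity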
In short: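 Cytotoxicity as reduced cellular ATP (CellTiter-Glo luminescence, 30 min room temperature), measured in the same wells following the CCF4 FRET p53 reading. Human HCT-116 cells received compounds in DMSO (217-fold dilution) for 16 h.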

[6] = molecular target: Cellular tumor antigen p53 (Homo sapiens) (UniProt P04637); assay: TOX21_p53_BLA_p5_ratio: Tox21 HCT-116 p53 Agonism Beta-lactamase Assay, Ratio, Phase 5 (AID 2283599)
In short: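 Beta-lactamase reporter ratio (blue 460 nm over green 530 nm, 405 nm excitation) after 2 h CCF4-AM loading, in HCT-116 cells exposed 16 h at 37 C to compounds pinned at 217-fold dilution. Increases relative to DMSO baseline scored.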

[7] = molecular target: Cellular tumor antigen p53 (Homo sapiens) (UniProt P04637); assay: TOX21_p53_BLA_p4_ratio: Tox21 HCT-116 p53 Agonism Beta-lactamase Assay, Ratio, Phase 4 (AID 2283601)
In short: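 Signal is the blue/green (460nm/530nm) ratio of cleaved versus uncleaved CCF4-AM substrate, read after 2 h substrate loading. Cells were HCT116 carrying the p53-responsive beta-lactamase reporter, dosed 16 h at 37C, 5% CO2; CellTiter-Glo measured in parallel.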

[8] = system: Brachyury (BRA) Protein Expression, Deisenroth Lab, TBXT (gene 6862); assay: CCTE_Deisenroth_DEVTOX-GLR_legacy_Bra: (Legacy) CCTE's DevTox GLR-Endo Assay Evaluation of Brachyury (BRA) Protein Expression, Deisenroth Lab (AID 2284329; active = hit-call score of the fitted dose curve at least 0.9, where 1 is the maximum; inactive = score below 0.9)
In short: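 Percent Bra-positive cells, scored by high-content imaging against a threshold of 5x BMAD over the undifferentiated control median, with the 0.2% DMSO median subtracted. RUES2-GLR cultures were dosed twice at 24 h intervals across a 48 h differentiation, at 1 nM–200 uM in ten steps, with n=4 replicates.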

[9] = CCTE_Deisenroth_DEVTOX-GLR_legacy_CellCount: (Legacy) Viability Assessment in CCTE's DevTox GLR-Endo Assay, Deisenroth Lab (AID 2284331; active = hit-call score of the fitted dose curve at least 0.9, where 1 is the maximum; inactive = score below 0.9); conditions: actives raise or lower the signal
In short: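 Seed RUES2-GLR 24 h; differentiate 48 h, dosing at 0 and 24 h; fix, stain nuclei; image 5 fields/well; count nuclei. Conc. 1 nM - 200 uM, single technical replicate, n=4 experiments; bidirectional fit vs 0.2% DMSO.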

[10] = system: SRY-box transcription factor 2 (SOX2) Protein Expression, Deisenroth Lab, SOX2 (gene 6657); assay: CCTE_Deisenroth_DEVTOX-GLR_legacy_Sox2: (Legacy) CCTE's DevTox GLR-Endo Assay Evaluation of SRY-box transcription factor 2 (SOX2) Protein Expression, Deisenroth Lab (AID 2284346; active = hit-call score of the fitted dose curve at least 0.9, where 1 is the maximum; inactive = score below 0.9)
In short: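 Percent Sox2-positive cells was scored by high-content imaging of 5 fields per well. Positivity cutoff was 5x BMAD over the directed endoderm control, and the DMSO median was subtracted. Cells were RUES2-GLR, dosed twice at 24-h intervals over 48 h of differentiation (1 nM-200 uM).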

[11] = system: SRY-box transcription factor 2 (SOX2) Protein Expression, Deisenroth Lab, SOX2 (gene 6657); assay: CCTE_Deisenroth_DEVTOX-GLR_Endo_SOX2: CCTE's DevTox GLR-Endo Assay Evaluation of SRY-box transcription factor 2 (SOX2) Protein Expression, Deisenroth Lab (AID 2284412)
In short: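 Endpoint is percent SOX2-positive cells (SOX2+ count/total cells) minus 0.2% DMSO control, from high-content imaging of fixed, nuclear-stained RUES2-GLR cells. Dosing twice at 24 h intervals over 48 h differentiation, 1 nM–200 uM in 10 points.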

[12] = system: Brachyury (BRA) Protein Expression, TBXT (gene 6862); assay: CCTE_Deisenroth_DEVTOX-GLR_Endo_BRA: CCTE's DevTox GLR-Endo Assay Evaluation of Brachyury (BRA) Protein Expression, Deisenroth Lab (AID 2284417; active = hit-call score of the fitted dose curve at least 0.9, where 1 is the maximum; inactive = score below 0.9)
In short: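 Percent BRA+ (mesoderm) RUES2-GLR cells after 48 h differentiation with two exposures, 1 nM - 200 uM; 0.2% DMSO control subtracted.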

[13] = CCTE_Deisenroth_DEVTOX-GLR_Endo_CellCount: Viability Assessment in CCTE's DevTox GLR-Endo Assay, Deisenroth Lab (AID 2284420; active = hit-call score of the fitted dose curve at least 0.9, where 1 is the maximum; inactive = score below 0.9)
In short: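 Percent change in nuclear-stain cell counts versus 0.2% DMSO, from high-content imaging over 5 fields per well. Over a 48 h endoderm differentiation, RUES2-GLR cells received two doses 24 h apart across a 1 nM–200 uM series, with n=4.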

[14] = system: SRY-box transcription factor 17 (SOX17) Protein Expression, Deisenroth Lab, SOX17 (gene 64321); assay: CCTE_Deisenroth_DEVTOX-GLR_Pluri_SOX17: CCTE's DevTox GLR-Pluri Assay Evaluation of SRY-box transcription factor 17 (SOX17) Protein Expression, Deisenroth Lab (AID 2284427)
In short: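 The endpoint is SOX17+ cells as a fraction of cell count, corrected for the 0.2% DMSO control and obtained by high-content fluorescence imaging of fixed cells. Cells were RUES2-GLR under a 48-hour endoderm differentiation, dosed twice at 24-hour intervals over 1 nM–200 uM.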

[15] = TOX21_p53_BLA_p5_viability: Viability Assessment in the Tox21 HCT-116 p53 Agonism Beta-lactamase Assay, Phase 5 (AID 2283600)
In short: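 Viability came from CellTiter-Glo ATP luminescence, read after 30 min at room temperature. Before this, HCT-116 p53-bla cells (4000/well) had 16 hours of compound exposure at 37C, with DMSO stocks diluted 217-fold on transfer.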

[16] = molecular target: THRB (gene 7068) (UniProt P10828); assay: TOX21_TRB_BLA_Antagonist_Followup_ratio: Tox21 Thyroid Hormone Receptor beta Antagonism Beta-lactamase (BLA) Follow-Up Assay, Ratio (AID 2283958)
Chain of THRB (gene 7068) (P10828 whole entry, looked up, the tested form may be a part): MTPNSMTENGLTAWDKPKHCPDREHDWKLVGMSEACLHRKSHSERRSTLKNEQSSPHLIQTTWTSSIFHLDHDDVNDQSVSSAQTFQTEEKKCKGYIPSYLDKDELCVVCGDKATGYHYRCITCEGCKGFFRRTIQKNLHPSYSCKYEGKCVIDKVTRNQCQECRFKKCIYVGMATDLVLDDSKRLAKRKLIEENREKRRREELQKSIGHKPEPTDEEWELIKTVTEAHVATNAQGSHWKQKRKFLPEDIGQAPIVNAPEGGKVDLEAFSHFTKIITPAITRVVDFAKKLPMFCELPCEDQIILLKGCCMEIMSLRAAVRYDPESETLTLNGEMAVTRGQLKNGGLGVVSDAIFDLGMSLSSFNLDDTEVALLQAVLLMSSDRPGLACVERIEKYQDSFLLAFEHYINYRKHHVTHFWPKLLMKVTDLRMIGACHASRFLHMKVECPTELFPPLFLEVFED
In short: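 Cells were plated and allowed to attach for 5 h, then dosed with compounds in DMSO at 11 concentrations for 18 h at 37C. Beta-lactamase reporter activity was measured via CCF4-AM FRET as the 460:530 nm ratio.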

[17] = TOX21_TRB_BLA_Antagonist_Followup_viability: Viability Assessment in the Tox21 Thyroid Hormone Receptor beta Antagonism Beta-lactamase (BLA) Follow-Up Assay (AID 2283961)
In short: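 ATP-based CellTiter-Glo luminescence (30 min, room temperature) run in the same wells as the TRβ-bla readout. Cells: GeneBLAzer HEK293T expressing GAL4-TRβ LBD, exposed 18 h at 37C to compounds at 11 concentrations in triplicate, stripped-serum medium.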

[18] = molecular target: THRB (gene 7068) (UniProt P10828); assay: TOX21_TRB_COA_Antagonist_Followup_ratio: Tox21 Thyroid Hormone Receptor beta Antagonism through Coactivator Recruitment Follow-Up Assay, Ratio (AID 2283967)
In short: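 Coactivator recruitment to the GST-tagged TRb ligand-binding domain (5.0 nM) was read as the 520/495 nm TR-FRET ratio, using 200 nM fluorescein SRC-2 peptide and 2 nM terbium anti-GST. Scaled between DMSO and T3 wells; loss of signal fitted.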

[19] = TOX21_TR_RXR_BLA_Antagonist_Followup_viability: Viability Assessment in the Tox21 Thyroid Hormone Receptor beta Retinoid X Receptor alpha (RXRa) Antagonism Beta-lactamase (BLA) Follow-Up Assay (AID 2283979)
In short: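 Follow-up compounds (11 concentrations, triplicate) were incubated 16 h at 37C/5% CO2 with HEK293T RXRa-bla cells seeded at 2,500/well in charcoal-stripped-serum medium. ATP content by CellTiter-Glo luminescence gave viability; curves fitted in both directions against DMSO.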

Cc1ccc(NC(=O)c2ccc(CN3CCN(C)CC3)cc2)cc1Nc1nccc(-c2cccnc2)n1
outcome [1]: inactive
outcome [2]: inactive
outcome [3]: inactive
outcome [4]: inactive
outcome [5]: inactive
outcome [6]: inactive
outcome [7]: inactive
AC50 [8]: 20.1 µM (active)
AC50 [9]: 15.9 µM (active)
AC50 [10]: 19.3 µM (active)
AC50 [11]: 25.6 µM (active)
AC50 [12]: 22.7 µM (active)
AC50 [13]: 15.8 µM (active)
AC50 [14]: 47.4 µM (active)

COC(=O)c1ccc(C(=O)O)cc1
outcome [1]: inactive
outcome [2]: inactive
outcome [3]: inactive
outcome [4]: inactive
outcome [5]: inactive
outcome [15]: inactive
outcome [7]: inactive

C[Si](NC1CCCCC1)(NC1CCCCC1)NC1CCCCC1
outcome [1]: inactive
outcome [2]: inactive
outcome [3]: inactive
outcome [4]: inactive
AC50 [5]: 88.8 µM (active)
outcome [15]: inactive
outcome [7]: inactive

CN[C@@H]1[C@H](O)[C@H](NC)[C@H]2O[C@@]3(O)C(=O)C[C@@H](C)O[C@H]3O[C@@H]2[C@H]1O
outcome [1]: inactive
outcome [2]: inactive
outcome [3]: inactive
outcome [4]: inactive
outcome [5]: inactive
outcome [15]: inactive
outcome [7]: inactive

CC(C)N=C(N)/N=C(\N)Nc1ccc(Cl)cc1
outcome [1]: inactive
outcome [2]: inactive
outcome [3]: inactive
outcome [4]: inactive
outcome [5]: inactive
outcome [6]: inactive
outcome [7]: inactive
outcome [16]: inactive
outcome [17]: inactive
outcome [18]: inactive
outcome [19]: inactive

C[S+](C)CCC(N)C(=O)O (centres undefined)
outcome [1]: inactive
outcome [2]: inactive
outcome [3]: inactive
outcome [4]: inactive
outcome [5]: inactive
outcome [15]: inactive

CCCCN(CCCC)CC(O)c1cc(Cl)cc2c1-c1ccc(Cl)cc1/C2=C/c1ccc(Cl)cc1 (centres undefined)
outcome [1]: inactive
outcome [2]: inactive
outcome [3]: inactive
outcome [4]: inactive
outcome [5]: inactive
outcome [15]: inactive
outcome [7]: inactive

CCCCCCCCCCCCI
outcome [1]: inactive
outcome [2]: inactive
outcome [3]: inactive
outcome [4]: inactive
outcome [5]: inactive
outcome [15]: inactive

O=C(O)c1cc(N=Nc2ccc([N+](=O)[O-])cc2)ccc1O
AC50 [1]: 84.1 µM (active)
outcome [2]: inactive
AC50 [3]: 45.4 µM (active)
outcome [4]: inactive
AC50 [5]: 29.6 µM (active)
outcome [15]: inactive
outcome [7]: inactive

Cc1ncc(CSSCc2cnc(C)c(O)c2CO)c(CO)c1O
outcome [1]: inactive
outcome [2]: inactive
outcome [3]: inactive
outcome [4]: inactive
outcome [5]: inactive
outcome [15]: inactive
outcome [7]: inactive

CC(CN1CC(=O)NC(=O)C1)N1CC(=O)NC(=O)C1 (centres undefined)
outcome [1]: inactive
AC50 [2]: 8.6 µM (active)
outcome [3]: inactive
outcome [4]: inactive
outcome [5]: inactive
AC50 [6]: 8.51 µM (active)
AC50 [7]: 8.89 µM (active)

Cc1ccc2c(n1)Oc1ccc(C(C)C(=O)OCC(=O)N(C)C)cc1C2 (centres undefined)
outcome [1]: inactive
outcome [2]: inactive
outcome [3]: inactive
outcome [4]: inactive
outcome [5]: inactive
outcome [15]: inactive

CC(C)NNC(=O)c1ccncc1
outcome [1]: inactive
outcome [2]: inactive
outcome [3]: inactive
outcome [4]: inactive
outcome [5]: inactive
outcome [15]: inactive
outcome [7]: inactive
